Screening data as filed in PubChem BioAssay.
The list is not random: actives were taken first. Their share in the collection is about 17%.
HepG2 tox – kills HepG2 cells in TGF-b inhibitor counter-screen. HepG2 CAGA-GFP viability, ATP luminescence, 18 h. Potency, µM (top dose mostly 46.1 µM), actives largely listed as cytotoxic. actives 0.76% (n = 410,000)
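HepG2 CAGA-GFP cells (1000/well, DMEM with 1% FBS) received compound, then TGF-beta at 500 pg/mL final, and were incubated 18 hours at 37 degrees C. Viability was read by CellTiter-Glo luminescence. Media-only wells were set as complete cell-killing and DMSO as no toxicity.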
TDP1 cell CPT – DT40-hTDP1 cell growth loss with CPT; chicken DT40 Tdp1-/-;hTDP1 cells + 20 nM CPT, ATP luminescence, 48 h; Potency, µM (titrated, usually from 46.2 µM), most hits filed as inhibitors; actives 12% (n = 420,000); AID 686979; also: nearly all actives have a fitted effect of over 55% in size
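Chicken DT40 Tdp1-/- cells stably complemented with human TDP1 were seeded at 400 cells/well in medium containing 20 nM camptothecin, exposed to pin-transferred compounds, and grown at 37 °C for at least 48 hr. Viability was read as ATP luminescence.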
HT1080 IDH1KD tx – HT-1080 IDH1 knockdown cell toxicity (counter line); HT-1080 IDH1 knockdown viability, ATP luminescence, 48 h; Potency, µM (doses to about 46.1 µM), actives largely listed as cytotoxic; actives 2% (n = 360,000); AID 686971
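Assay cells: HT-1080 with IDH1 knockdown, 750 per well, RPMI/5% FBS. Exposure: 48 h at 37 °C following 2 h pre-incubation. Read: CellTiter-Glo luminescence; fitted concentration-response, curve class assigned.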
TGFb SMAD3 inh – inhibitors of TGF-b signaling; HepG2 CAGA-GFP TGF-b/SMAD3 reporter, GFP fluorescence, 18 h; TGF-beta stimulated, 500 pg/mL final; Potency, µM (titrated, usually from 46.1 µM), most hits filed as inhibitors; actives 1.2% (n = 410,000); also: nearly all actives have a fitted effect of over 65% in size
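TGF-beta reporter screen: HEPG2 CAGA-GFP, 1% FBS, 500 pg/mL TGF-beta final, 18 h; per-cell GFP summed per well; curves fitted and categorized by class.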
HT1080NT lethal – kills 2HG-producing HT-1080-NT fibrosarcoma cells | HT-1080-NT fibrosarcoma viability, CellTiter-Glo ATP luminescence, 48 h | actives 1.6% (n = 360,000) | Potency, µM (highest dose often 46.1 µM), hits mostly cytotoxic | AID 686970;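 also: NT is the 2HG producing partner of a matched IDH1 knockdown line; nearly all actives have a fitted effect of over 55% in size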
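Toxicity toward the 2HG-producing NT line was scored as %Activity, normalised to DMSO and no-cell wells, from CellTiter-Glo luminescence after 48 hours' treatment.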
TDP1 cell noCPT – qHTS for Inhibitors of human tyrosyl-DNA phosphodiesterase 1 (TDP1): qHTS in cells in absence of CPT | DT40 Tdp1-/- hTDP1 cells, no CPT, ATP luminescence, 48 h | Potency, µM (doses to about 46.2 µM), most hits filed as inhibitors | actives 15% (n = 420,000); also: nearly all actives have a fitted effect of over 55% in size
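Growth kinetics read by CellTiter-Glo luminescence after ≥48 hr at 37 °C. Cells: DT40 Tdp1-/- stably carrying human TDP1, 400 per well, compound exposure in the absence of CPT (DMSO vehicle).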
Of the large screens only hits and unclear results are named; the others gave an inactive call. Calls follow the shape of the dose curve; as a rule, active = well fitted curve in the direction sought with a large enough effect; inconclusive = small, poorly fitted or top-dose-only effect, or another doubt; inactive = no such curve, though single readings can be large; an effect the other way counts as inactive or inconclusive.

COc1ccccc1CCNC(=O)C(=O)NCC(c1cccnc1)N1CCN(c2ccccc2)CC1 (stereo unspecified)	TDP1 cell CPT 12µM, TDP1 cell noCPT 12µM (no result: HT1080 IDH1KD tx, HT1080NT lethal)
CCCCNC(=O)c1ccc(CS(=O)(=O)c2ccccc2OC)o1	none
CCOC(=O)c1c(S(=O)(=O)Nc2ccc(C)cn2)c(C)n(C)c1C	TDP1 cell CPT inconclusive, TDP1 cell noCPT inconclusive
Cc1cccc(N2CCN(C(=O)Cn3c(=O)c4cccn4c4ccc(F)cc43)CC2C)c1 (stereo unspecified)	TDP1 cell CPT 18µM, TDP1 cell noCPT 18µM (no result: HT1080 IDH1KD tx, HT1080NT lethal)
COc1ccc(CCNC(=O)Cn2c(=O)n(-c3cc(F)ccc3F)c(=O)c3sccc32)cc1OC	TDP1 cell CPT inconclusive, TDP1 cell noCPT 15µM
CN(C)CCC(=O)N1C/C(=C/c2ccccc2)C(=O)/C(=C\c2ccccc2)C1	TDP1 cell CPT 1.8µM, HT1080 IDH1KD tx 0.58µM, TGFb SMAD3 inh 2µM, HT1080NT lethal inconclusive, TDP1 cell noCPT 1.8µM
CC12CCC(O)CC1=CCC1C2CCC2(C)C3=NN=CC3CC12 (stereo unspecified)	HT1080 IDH1KD tx 32.6µM, HT1080NT lethal inconclusive, TDP1 cell noCPT inconclusive
CCC1CN(C(=O)N2CCC(C(=O)NCCc3ccccc3OC)CC2)c2ccccc2O1 (stereo unspecified)	TDP1 cell CPT inconclusive, TDP1 cell noCPT 13µM
CCn1c(CCC(=O)Nc2cc(F)ccc2C)nc2cc(S(=O)(=O)N(C)C)ccc21	TDP1 cell CPT inconclusive
O=C(CSc1nc2c(c(C(F)(F)F)n1)CCc1ccccc1-2)NCc1ccccc1	TDP1 cell CPT inconclusive, TDP1 cell noCPT 26µM
CCCC(=O)N1CCC1(C)C(=O)Nc1ccc2c(c1)CCN2C(C)=O (stereo unspecified)	none
O=C(Nc1ccc2ccccc2c1)c1ccc(Cl)cc1	none
COC(=O)c1cc(NC(=S)Nc2cc(Cl)cc(Cl)c2)cc(C(=O)OC)c1	TDP1 cell CPT 18µM, TDP1 cell noCPT inconclusive
CC[C@]12c3[nH]c4ccc(OC)cc4c3CCN1C(=O)C(CC(=O)NCCC1=CCCCC1)C[C@@H]2C(=O)N1CCN(C(=O)C2CC2)CC1 (stereo partly specified)	TDP1 cell CPT inconclusive
Cc1ccc(C)c(-c2nnc(NC(=O)c3ccc4c(c3)OCCO4)o2)c1	TDP1 cell CPT 18.4µM, TGFb SMAD3 inh inconclusive, TDP1 cell noCPT 8.2µM (no result: HT1080 IDH1KD tx, HT1080NT lethal)
CCOC(=O)c1cc(S(=O)(=O)NCc2ccc(C)cc2)[nH]n1	TDP1 cell CPT inconclusive, TGFb SMAD3 inh inconclusive (no result: HT1080 IDH1KD tx, HT1080NT lethal)
O=C(Cc1ccccc1)Nc1sc2c(c1C(=O)Nc1ccc(Br)cc1)CCCC2	TDP1 cell CPT 11.6µM, TDP1 cell noCPT 20.6µM (no result: HT1080 IDH1KD tx, HT1080NT lethal)
CCN1C(=O)/C(=C2/Sc3ccccc3N2CC)S/C1=N\c1ncn[nH]1	TDP1 cell CPT inconclusive, TDP1 cell noCPT 23µM
CC(C)N(Cc1nc(-c2ccccc2)no1)S(=O)(=O)c1ccccc1	TDP1 cell CPT inconclusive, TDP1 cell noCPT inconclusive
COc1ccc(C2=Nn3c(nnc3-c3ccccc3)SC2)cc1OC	HT1080 IDH1KD tx inconclusive
C=CCN1C=C2C(=O)C(C)(OC(=O)c3cnc4ccccc4n3)C(=O)C=C2C=C1/C=C/COC (stereo unspecified)	TDP1 cell CPT inconclusive, TGFb SMAD3 inh inconclusive, TDP1 cell noCPT 16µM
COc1cccc([C@@H]2CC=C(C(=O)O)CN2S(=O)(=O)c2ccc(C)cc2)c1	TDP1 cell CPT inconclusive
N#CC(C#N)=Cc1cccn1-c1ccc(S(N)(=O)=O)cc1	TDP1 cell noCPT inconclusive
O=C(NCC(c1cccnc1)N1CCN(c2ccc(F)cc2)CC1)c1ccc2c(c1)OCO2 (stereo unspecified)	TDP1 cell CPT 16µM, TDP1 cell noCPT 8.2µM
CCn1cc([N+](=O)[O-])c(C(=O)N2N=C(c3ccc(Cl)c(Cl)c3)CC2c2ccccc2O)n1 (stereo unspecified)	TDP1 cell CPT inconclusive, HT1080 IDH1KD tx inconclusive, TGFb SMAD3 inh 11µM, HT1080NT lethal 23µM, TDP1 cell noCPT inconclusive
O=C(Nc1nc2ccc(Cl)cc2s1)c1ccc(S(=O)(=O)N2CCCC2)cc1	none (no result: HT1080 IDH1KD tx, HT1080NT lethal)
